Rows were chosen to be rich in hits. Some 1.3% of all compounds tested hit in one or more screens of this group.
RTF Ca sens act: cardiac RTF calcium sensitivity activators, primary screen, biochemical, IANBD-TnC fluorescence, EC20 calcium. activation, % at 7.2 µM. IANBD-labeled TnC RTF fluorescence at EC20 calcium; 0% EC20 calcium, 100% full calcium. actives 0.24% (n = 340,000);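 active = activation above the mean over all tested compounds plus 3 SD, cut at about 30% in these data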;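 also: rise in fluorescence read as greater calcium sensitivity of cardiac thin filaments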
LANA-H2B inh: blockers of LANA interaction with H2A/H2B – biochemical, FP readout, HTS, primary screen; Protein LANA1 (Human herpesvirus 8 type P (isolate GK18)), Q9QR71; cell-free LANA-H2A/H2B peptide, fluorescence polarization; inhibition, % (test concentration not listed); actives 0.6% (n = 320,000); in the data active = inhibition mostly above about 10%, no sharp cut-off; inactive = mostly below about 6.7%
Keap1 Nrf2 FP: Keap1-Nrf2 protein-protein interaction inhibitors, primary screen, biochemical, fluorescence polarization, single point; Kelch-like ECH-associated protein 1 (Homo sapiens), Q14145; Keap1 Kelch-Nrf2 peptide fluorescence polarization, 1536-well; inhibition, % at 9.4 µM; actives 0.15% (n = 340,000); in the data active = inhibition above about 12%;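 also: human Keap1 Kelch domain with fluorescein labeled Nrf2 9mer peptide probe; 0% = neutral control wells and 100% = peptide positive control; higher means more block of Keap1 binding to Nrf2 peptide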
Target sequence (Q14145 whole entry, looked up, the tested form may be a part): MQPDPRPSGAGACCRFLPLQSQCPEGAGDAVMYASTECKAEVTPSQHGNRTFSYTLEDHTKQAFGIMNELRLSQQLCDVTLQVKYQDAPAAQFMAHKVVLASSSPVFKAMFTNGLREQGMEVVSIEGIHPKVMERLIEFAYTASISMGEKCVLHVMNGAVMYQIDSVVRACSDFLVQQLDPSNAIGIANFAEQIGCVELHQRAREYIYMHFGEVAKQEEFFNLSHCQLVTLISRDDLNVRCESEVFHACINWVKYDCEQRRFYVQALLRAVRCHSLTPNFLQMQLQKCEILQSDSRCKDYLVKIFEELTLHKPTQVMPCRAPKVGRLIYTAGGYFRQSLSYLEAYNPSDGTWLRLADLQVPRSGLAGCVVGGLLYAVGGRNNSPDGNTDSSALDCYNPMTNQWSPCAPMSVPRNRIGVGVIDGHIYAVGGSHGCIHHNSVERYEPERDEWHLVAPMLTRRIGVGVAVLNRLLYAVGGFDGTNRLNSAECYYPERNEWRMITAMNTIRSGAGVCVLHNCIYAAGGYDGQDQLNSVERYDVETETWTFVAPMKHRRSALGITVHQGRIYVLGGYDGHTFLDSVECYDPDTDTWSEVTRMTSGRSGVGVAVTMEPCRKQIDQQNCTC
C-LANA FP: inhibitors of KSHV C-LANA binding to DNA, primary screen, biochemical, fluorescence polarization, FAM-LBS DNA, MBP-C-LANA, single point. inhibition, % at 9 µM. actives 0.078% (n = 340,000). AID 504423, 2011. Kaposi's sarcoma herpesvirus LANA C-terminal domain (residues 932-1162) DNA binding;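 active = highest replicate inhibition at or above 60% at 9 µM, even if other replicates fall short; inactive = all replicates below 60% inhibition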;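 also: 0% = neutral control wells and 100% = 4 µM acridine orange control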
Cardiac RTF inh: cardiac RTF calcium sensitivity inhibitors, primary screen, biochemical, IANBD-TnC fluorescence, EC70 calcium | IANBD-labeled cardiac RTF, Ca2+ fluorescence | AID 493244, 2011 | inhibition, % at 7.15 µM | actives 0.12% (n = 340,000) | Troponin I, cardiac muscle (Homo sapiens) + Troponin T, cardiac muscle (Homo sapiens) + …;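 active = inhibition above the mean inhibition of all tested compounds plus 3 SD, cut at about 17% in these data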;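 also: assay run at fixed EC70 calcium of 1.6 mM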
eLon inh: inhibitors of E. coli Lon protease, primary screen, biochemical, fluorescence polarization; inhibition, % at 7.94 µM; purified E. coli Lon protease; actives 0.42% (n = 360,000); in the data active = inhibition above about 13%, passing the limit was not always enough;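 also: 0% = enzyme with probe and DMSO and 100% = no enzyme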
E coli Lon conf: E. coli Lon protease inhibitor retest, confirmation, biochemical, fluorescence polarization; shares compounds with eLon inh; purified E. coli Lon; inhibition, % at 7.94 µM; actives 31% (n = 1,400); in the data active = inhibition above about 16%;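 also: 0% = enzyme with probe and DMSO and 100% = no enzyme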
* = called active by the depositor; nt = no result shown; + = active, no number.

SMILES	RTF Ca sens act	LANA-H2B inh	Keap1 Nrf2 FP	C-LANA FP	Cardiac RTF inh	eLon inh	E coli Lon conf
C1=C(c2ccc(-c3ccccc3)cc2)Nc2ncnn2C1c1ccco1 (stereo unspecified)	336*	nt	6	27	-425	+	70*
COc1ccc(NS(=O)(=O)c2ccc(Cl)s2)cn1	12	5	5	15	-7	19*	35*
C=CCn1c(C)csc1=Nc1ccc(C(C)=O)cc1	-6	-1	-1	0	4	7	nt
COc1ccc(NC(=O)CN2C(=O)NC3(CCCC3)C2=O)cc1OC	0	0	5	-1	-12	2	nt
CCOC(=O)C1=C(C)NC(C)=C(C(=O)OCC)C1C(=O)OCC(N)=O	-1	-1	0	-3	-5	-2	nt
Cn1c(Cn2nnc3ccccc32)nnc1SCC(=O)N1c2ccccc2Sc2ccccc21	1	-3	-3	0	-7	-2	nt
CCn1nnnc1SCC(=O)NCc1cccs1	2	-2	1	0	-2	-1	nt
O=C(N/N=C/c1ccc(-c2ccc(S(=O)(=O)Nc3ncccn3)cc2)o1)c1cc2ccccc2cc1O	-18	5	3	2	15	26*	30*
COC(=O)N/N=C\c1cc2c(cc1Br)OCO2	5	-12	0	-1	4	18*	-6
CC(=O)c1c(Cl)nc2cccc3c2c1-c1ccccc1C3=O	3	1	-2	5	-15	24*	28*
CCOC(=O)C1(C)CCN1C(=O)COc1ccc(C(C)(C)C)cc1 (stereo unspecified)	nt	nt	nt	nt	nt	-2	nt
COc1ccc2[nH]c(C)c(CCN(Cc3cccs3)C(=S)Nc3cccc(F)c3)c2c1	5	-1	1	8	-28	27*	10
Cc1ccnc(N2C(=O)c3cccc4c([N+](=O)[O-])ccc(c34)C2=O)c1	16	0	-4	1	-29	53*	64*
CCN(CC(=O)Nc1c(F)cccc1F)C(=O)c1ccc2ccccc2n1	-11	-2	-3	0	-11	-3	nt
CNc1c(N)n(Cc2ccccc2)c(=O)[nH]c1=O	7	1	8	28	-15	33*	24*
Cc1ccc(OCCNC(=O)c2cc(C3CC3)nc3c2cnn3C(C)C)cc1	-3	2	-1	-1	-2	+	-33
O=C(NC(=S)Nc1ccc([N+](=O)[O-])cc1O)C1CCCCC1	-5	-4	-5	1	-2	16*	0
CCOC(=O)c1[nH]c(C)c(C)c1C	10	1	0	-1	-6	51*	1
COCCn1c(=NC(=O)CSCC(=O)N2CCOCC2)sc2ccccc21	-5	3	-3	0	1	4	nt
Cc1[nH]nc2c1/C(=N\O)CCC2	-4	4	-3	0	-1	6	nt
CC(=O)c1cccc(NC(=O)N2CCCC2C(=O)Nc2ccc3c(c2)OCO3)c1 (stereo unspecified)	1	-4	-3	-1	-7	-5	nt
COc1cc(C2Oc3ccccc3C=C2[N+](=O)[O-])cc(OC)c1OC (stereo unspecified)	nt	nt	nt	nt	nt	-6	nt
O=C(NCc1ccncc1)c1cccc(S(=O)(=O)Nc2ccc(SC(F)F)cc2)c1	-1	-1	-3	2	-1	1	nt
O=C(/C=C/c1ccc(Cl)cc1)NC(=S)Nc1ccccc1C(=O)O	0	8	-3	-2	-8	17*	-7

Screens from PubChem.
